Compound activity (PubChem BioAssay)
Shown is part of a subset that was picked to be rich in hits.
IDE exosite FP = displaces the probe from the exo-site of human IDE | P14735 | purified IDE, FL-6b probe fluorescence polarization; active compounds read low | z-score at 20 µM | 17,000 compounds, 6.3% hits;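 active means z-score of -3 or lower, meaning strong loss of probe binding signal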;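 further: His-tagged human IDE residues 42-1019 made in E. coli with 30 nM FL-6b probe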
Target sequence (P14735 42-1019 limits assumed): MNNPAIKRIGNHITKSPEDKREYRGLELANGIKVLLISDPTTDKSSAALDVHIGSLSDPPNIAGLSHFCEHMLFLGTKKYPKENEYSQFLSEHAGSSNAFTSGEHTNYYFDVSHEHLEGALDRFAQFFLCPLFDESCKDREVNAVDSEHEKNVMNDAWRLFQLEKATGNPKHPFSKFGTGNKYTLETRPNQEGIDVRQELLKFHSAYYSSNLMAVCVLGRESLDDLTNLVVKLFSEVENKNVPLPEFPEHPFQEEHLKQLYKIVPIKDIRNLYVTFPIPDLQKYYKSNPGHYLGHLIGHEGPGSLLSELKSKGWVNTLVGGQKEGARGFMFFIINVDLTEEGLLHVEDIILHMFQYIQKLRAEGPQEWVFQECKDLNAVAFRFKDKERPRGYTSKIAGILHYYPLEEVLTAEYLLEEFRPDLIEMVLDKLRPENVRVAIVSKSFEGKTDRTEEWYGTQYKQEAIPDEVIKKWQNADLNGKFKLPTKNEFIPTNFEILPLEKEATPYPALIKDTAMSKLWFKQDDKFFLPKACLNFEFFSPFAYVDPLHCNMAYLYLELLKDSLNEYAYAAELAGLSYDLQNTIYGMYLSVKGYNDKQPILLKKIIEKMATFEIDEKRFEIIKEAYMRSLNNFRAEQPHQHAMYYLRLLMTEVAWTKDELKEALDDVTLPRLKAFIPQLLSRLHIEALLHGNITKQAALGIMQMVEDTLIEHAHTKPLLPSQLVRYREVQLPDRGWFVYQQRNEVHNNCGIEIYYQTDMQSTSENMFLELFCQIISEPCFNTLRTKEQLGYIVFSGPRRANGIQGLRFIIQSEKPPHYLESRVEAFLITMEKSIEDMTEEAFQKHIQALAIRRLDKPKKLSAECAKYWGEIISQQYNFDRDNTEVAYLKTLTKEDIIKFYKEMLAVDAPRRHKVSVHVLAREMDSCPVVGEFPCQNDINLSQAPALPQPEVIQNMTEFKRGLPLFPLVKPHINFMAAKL
Numbers without * were called inactive; ! = not active in a repeat.

COCC(=O)N1CC(=O)N2[C@@H](CO)[C@@H](c3ccc(C#Cc4cccnc4)cc3)[C@@H]2C1 was read as IDE exosite FP -0.85.
Screening O=C(c1ccncc1)N1CC(=O)N2[C@H](CO)[C@H](c3ccc(-c4ccccc4F)cc3)[C@H]2C1 returned IDE exosite FP -4.8*.
`CN(C)C(=O)c1cc2c(c(-c3cccc(C4=CCCCC4)c3)n1)[C@H](CCO)N(S(C)(=O)=O)C2` gave IDE exosite FP 1.2.
For Cc1ccccc1S(=O)(=O)N1CC(=O)N2[C@H](C1)[C@H](c1ccc(C#CC3CC3)cc1)[C@@H]2CO the results were IDE exosite FP 3.2.
For O=C(c1cnccn1)N1CC(=O)N2[C@H](C1)[C@H](c1ccc(C#CCC3CCCC3)cc1)[C@@H]2CO the results were IDE exosite FP 3.9.
For N#C[C@@H]1[C@H](c2ccc(-c3ccccc3F)cc2)[C@@H](CO)N1C(=O)C1CCC1 the results were IDE exosite FP -0.3.
COc1ccccc1S(=O)(=O)N(C)C[C@H]1OCc2ccccc2-c2ccccc2C(=O)N([C@H](C)CO)C[C@@H]1C was read as IDE exosite FP -0.15.
Screening C/C=C/c1ccc([C@@H]2[C@@H](CO)N3C(=O)CN(Cc4ccc(C)cc4)C[C@@H]23)cc1 returned IDE exosite FP 1.2.
For COc1ccccc1S(=O)(=O)N(C)C[C@@H]1OCc2ccccc2-c2ccccc2C(=O)N([C@H](C)CO)C[C@@H]1C the results were IDE exosite FP -0.36.
For O=C(NCC[C@H]1CC[C@@H](NC(=O)c2ccccc2F)[C@H](CO)O1)c1cnccn1 the results were IDE exosite FP 0.34.
CO[C@H]1CC[C@H]2CCN(C)C(=O)[C@H](C)N(C)C(=O)c3cccc(C#N)c3OC[C@H]1O2 was read as IDE exosite FP 0.4.
For CCC(=O)N[C@@H]1CC[C@@H](CC(=O)NCc2ccccc2F)O[C@@H]1CO the results were IDE exosite FP 1.1.
Screening C[C@H]1CN([C@@H](C)CO)C(=O)CCCn2nncc2CO[C@H]1CN(C)Cc1ccc2cccnc2c1 returned IDE exosite FP 0.047.
For C[C@H](CO)N1C[C@H](C)[C@@H](CN(C)Cc2ccncc2)OCCCC[C@H](C)Oc2ccc(NC(=O)Cc3ccccc3)cc2C1=O the results were IDE exosite FP -0.65.
O=C(Nc1cccc(F)c1)N1CC(=O)N2[C@H](CO)[C@@H](c3ccc(-c4ccccc4F)cc3)[C@H]2C1 was read as IDE exosite FP 2.1.
O=C(NC1CCCC1)N1CCCCN2[C@H](CO)[C@@H](c3ccc(-c4ccncc4)cc3)[C@H]2C1 was read as IDE exosite FP 4.7.
Cc1ccccc1-c1ccc([C@@H]2[C@H](CO)N3CCCCN(CC4CCOCC4)C[C@@H]23)cc1 was read as IDE exosite FP -5.5*.
For CN(C)CC(=O)N1CCCCN2[C@H](C1)[C@@H](c1ccc(/C=C/c3ccccc3)cc1)[C@@H]2CO the results were IDE exosite FP -5.9*.
Screening CCCC#Cc1ccc([C@@H]2[C@@H](CO)N3CCCCN(S(=O)(=O)CC)C[C@@H]23)cc1 returned IDE exosite FP -2.1.
`N#C[C@@H]1[C@H](c2ccc(C3=CCCCC3)cc2)[C@H](CO)N1C(=O)Nc1ccccc1F` gave IDE exosite FP 0.64.
`COc1ccccc1C#Cc1ccc([C@@H]2[C@@H](CO)N3CCCCN(CCC(F)(F)F)C[C@H]23)cc1` gave IDE exosite FP -2.6.
For O=C(C1CC1)N1CC(=O)N2[C@@H](CO)[C@H](c3ccc(-c4ccccc4F)cc3)[C@@H]2C1 the results were IDE exosite FP 0.71.
`CCCC(=O)N1CC2(CCN(S(=O)(=O)CC)CC2)c2c(n(C)c3cc(OC)ccc23)[C@H]1CO` gave IDE exosite FP 0.21.
Screening CCC(=O)N1CCCCN2[C@H](CO)[C@H](c3ccc(C#Cc4cccnc4)cc3)[C@H]2C1 returned IDE exosite FP -3.2*.
CCC(=O)NC[C@H]1[C@H](c2ccc(C3=CCCC3)cc2)[C@H](CO)N1C(=O)C1CC1 was read as IDE exosite FP 2.4.
`O=C1CN(S(=O)(=O)c2ccccc2)C[C@H]2[C@@H](c3ccc(C#Cc4ccccc4)cc3)[C@@H](CO)N12` gave IDE exosite FP 1.6.
O=C(Nc1ccc(F)cc1)N1CC(=O)N2[C@@H](CO)[C@H](c3ccc(C#Cc4cccnc4)cc3)[C@@H]2C1 was read as IDE exosite FP 0.2.
For O=C(Nc1cccc(Cl)c1)N1[C@@H]2CNC[C@H]1C2c1ccc(-c2ccccc2)cc1 (stereo partly specified) the results were IDE exosite FP 0.92.
C[C@H]1CN([C@@H](C)CO)C(=O)c2cccc(NS(=O)(=O)c3cn(C)cn3)c2O[C@H]1CN(C)Cc1ccc(Oc2ccccc2)cc1 was read as IDE exosite FP -1.
Screening CCCNC(=O)N1CC(=O)N2[C@@H](CO)[C@H](c3ccc(C#Cc4ccc(F)cc4)cc3)[C@@H]2C1 returned IDE exosite FP 2.1.
Screening CCCNC(=O)N1CC(=O)N2[C@@H](CO)[C@@H](c3ccc(C#Cc4cccc(F)c4)cc3)[C@@H]2C1 returned IDE exosite FP 2.6.
Screening COc1ccc(-c2ccc([C@@H]3[C@H](CO)N4C(=O)CNC[C@@H]34)cc2)cc1 returned IDE exosite FP -0.34.
Screening COc1ccc(-c2ccccc2[C@@H]2[C@@H](C#N)N(C(=O)C3CC3)[C@H]2CO)cc1 returned IDE exosite FP 2.1.
`C[C@@H](NC(=O)C[C@@H]1CC[C@@H]2[C@@H](COc3ccc(NS(=O)(=O)c4ccc(Cl)cc4)cc3C(=O)N2C)O1)c1ccccc1` gave IDE exosite FP -0.92.
`N#C[C@H]1N[C@H](CO)[C@@H]1c1ccc(-c2ccccc2F)cc1` gave IDE exosite FP -4.4*.
Cn1cnc(S(=O)(=O)N2C[C@H](O)COC[C@H]3O[C@@H](CC(=O)NCc4cccc(F)c4)CC[C@@H]32)c1 was read as IDE exosite FP -0.31.
For COc1ccc(-c2ccc([C@@H]3[C@@H](C#N)N(C(=O)c4cccnc4)[C@H]3CO)cc2)cc1 the results were IDE exosite FP 2.8.
O=C(C1CCCCC1)N1CC(=O)N2[C@H](C1)[C@H](c1ccc(-c3cccnc3)cc1)[C@@H]2CO was read as IDE exosite FP -0.0031.
For Cn1cnc(S(=O)(=O)N2CCCCN3[C@H](CO)[C@@H](c4ccc(-c5ccccc5F)cc4)[C@H]3C2)c1 the results were IDE exosite FP 2.5.
For N#C[C@H]1[C@@H](c2ccc(C#Cc3ccccc3F)cc2)[C@H](CO)N1C(=O)C1CC1 the results were IDE exosite FP -2.2.
Screening COc1cccc(S(=O)(=O)N2C[C@@H]3N[C@H](C2)C3c2ccc(-c3ccccc3C)cc2)c1 (stereo partly specified) returned IDE exosite FP -9.9*!.
`Cc1ccccc1-c1ccc([C@H]2[C@H](CO)N3C(=O)CN(S(C)(=O)=O)C[C@@H]23)cc1` gave IDE exosite FP -1.4.
For COc1ccc(-c2ccc([C@@H]3[C@H]4CN(C(=O)c5ccc(F)cc5)CCCCN4[C@H]3CO)cc2)cc1 the results were IDE exosite FP 1.5.
Screening CO[C@@H]1CN(C)C(=O)c2cc(NC(=O)c3ccc(Oc4ccccc4)cc3)ccc2OC[C@H](C)NC[C@H]1C returned IDE exosite FP -7.6*.
C/C=C/c1ccc([C@H]2[C@@H](C#N)N(c3nc(CC)cs3)[C@@H]2CO)cc1 was read as IDE exosite FP 1.4.
Screening C[C@@H](O)C#Cc1ccc([C@@H]2[C@H](CO)N3CCCCN(CC4CCOCC4)C[C@@H]23)cc1 returned IDE exosite FP 1.4.
`CCC(=O)N1CCCCN2[C@H](CO)[C@@H](c3ccc(/C=C/c4ccccc4)cc3)[C@@H]2C1` gave IDE exosite FP -4.5*.
N#C[C@@H]1[C@H](c2ccc(C#CC3CCCC3)cc2)[C@H](CO)N1S(=O)(=O)c1ccccc1 was read as IDE exosite FP 1.6.
